# Molecular target: Metabotropic glutamate receptor 6 (Homo sapiens) (UniProt O15303)
# Test: off-target activity check on mGlu6 receptor – cell-based, GIRK thallium flux, agonist curve fold shift, selectivity assay for mGlu8/mGlu7 PAM project, profiling panel (AID 743421)
# Conditions: mGlu6/GIRK cells, thallium flux (Fluo Zn); agonist CRC fold shift; at 10 µM; stronger effect = higher value
# Chain of Metabotropic glutamate receptor 6 (Homo sapiens) (O15303 whole entry, looked up): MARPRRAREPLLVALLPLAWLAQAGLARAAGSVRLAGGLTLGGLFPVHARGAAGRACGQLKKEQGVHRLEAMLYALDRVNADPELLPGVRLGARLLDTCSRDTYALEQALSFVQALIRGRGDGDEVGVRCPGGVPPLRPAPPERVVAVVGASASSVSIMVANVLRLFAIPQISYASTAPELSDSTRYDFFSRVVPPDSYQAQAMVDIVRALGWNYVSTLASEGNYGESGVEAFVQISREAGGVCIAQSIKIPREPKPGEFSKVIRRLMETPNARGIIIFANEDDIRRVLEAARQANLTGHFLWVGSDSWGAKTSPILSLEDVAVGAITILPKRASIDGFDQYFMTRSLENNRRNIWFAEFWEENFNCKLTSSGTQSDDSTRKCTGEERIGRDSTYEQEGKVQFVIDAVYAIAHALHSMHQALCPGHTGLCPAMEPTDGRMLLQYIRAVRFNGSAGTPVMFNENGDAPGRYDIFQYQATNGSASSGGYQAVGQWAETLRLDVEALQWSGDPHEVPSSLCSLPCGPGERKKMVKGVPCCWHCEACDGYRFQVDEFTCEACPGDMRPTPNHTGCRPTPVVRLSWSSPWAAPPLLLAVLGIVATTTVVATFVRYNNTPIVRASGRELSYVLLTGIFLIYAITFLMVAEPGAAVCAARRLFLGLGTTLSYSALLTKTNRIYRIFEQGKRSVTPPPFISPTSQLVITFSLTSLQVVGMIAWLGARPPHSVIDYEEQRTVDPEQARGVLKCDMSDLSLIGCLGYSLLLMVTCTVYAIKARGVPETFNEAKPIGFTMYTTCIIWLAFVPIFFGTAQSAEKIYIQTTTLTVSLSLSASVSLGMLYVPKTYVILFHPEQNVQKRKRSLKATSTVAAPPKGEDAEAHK
structure (smiles),measurement,value
COC(=O)c1ccc(-n2c(C)cc(C(=O)CSc3ccc(NC(C)=O)cc3)c2C)cc1,fold shift,2.59

# — PubChem BioAssay AID743421 (Vanderbilt Specialized Chemistry Center, 2014)
